Consider 40 compounds from PubChem BioAssay AID489043 (National Center for Advancing Translational Sciences (NCATS), 2010).

Results filed as inconclusive are left out. Unmarked numbers belong to inactive results. Active and inactive are the calls of the source. The call rests on the fitted dose curve; in most records, active means well fitted activation curve with a large enough effect; inconclusive means small, poorly fitted or top-dose-only effect; inactive means flat fitted curve, though single readings scatter.
Potency means the concentration at half of the fitted maximal effect.

The target in the experiment is Relaxin receptor 2 (Homo sapiens) (UniProt Q8WXD0). In words: qHTS Assay for Agonists of the Relaxin Receptor RXFP1: RXFP2 Hit Validation. Further: nearly all actives have a fitted effect of over 65% in size. To be noted: HEK293 RXFP2 cAMP TR-FRET, 30 min; series mostly up to 115 µM; activation: at the top concentration. The text has this: NIH Chemical Genomics Center [NCGC] NIH Molecular Libraries Probe Production Centers Network [MLPCN] MLPCN Grant: R03 MH085705-01A1 Assay Submitter (PI): Alexander Agoulnik NCGC Assay Overview: The relaxin hormone is involved in the variety of biological functions in normal tissues and diseases. The role of relaxin is well-established in female reproduction and parturition, mammary gland and endometrial development, maintenance of myometrial quiescence during pregnancy. Relaxin signaling through its G protein-coupled receptor (GPCR) RXFP1 results in ECM remodeling through regulation of collagen deposition, cell invasiveness, proliferation and overall tissue homeostasis. […] Recombinant human relaxin (rhRlx) is currently being tested in clinical trials as a protective agent in congestive heart failure, in treating severe preeclampsia, and as an anti-fibrotic agent in systemic sclerosis. Upon relaxin binding RXFP1 activation leads to the activation of adenylate cyclase (AC) via Gs. cAMP will activate PKA, which phosphorylates many signaling proteins. Thus, detection of cAMP increase is an easy and reliable indication of relaxin receptor activation. To screen for agonists of the relaxin receptor, a HEK293T cell line stably transfected with RXFP1 was used. RXFP1 activation was assayed by changes in cAMP levels as detected with a time-resolved fluorescence energy transfer (TR-FRET) cAMP detection kit. This assay measures activation of a cell expressing RXFP2, another GPCR targeted by relaxin, to determine the selectivity of compounds for RXFP1.
Chain of Relaxin receptor 2 (Homo sapiens) (Q8WXD0 whole entry, looked up): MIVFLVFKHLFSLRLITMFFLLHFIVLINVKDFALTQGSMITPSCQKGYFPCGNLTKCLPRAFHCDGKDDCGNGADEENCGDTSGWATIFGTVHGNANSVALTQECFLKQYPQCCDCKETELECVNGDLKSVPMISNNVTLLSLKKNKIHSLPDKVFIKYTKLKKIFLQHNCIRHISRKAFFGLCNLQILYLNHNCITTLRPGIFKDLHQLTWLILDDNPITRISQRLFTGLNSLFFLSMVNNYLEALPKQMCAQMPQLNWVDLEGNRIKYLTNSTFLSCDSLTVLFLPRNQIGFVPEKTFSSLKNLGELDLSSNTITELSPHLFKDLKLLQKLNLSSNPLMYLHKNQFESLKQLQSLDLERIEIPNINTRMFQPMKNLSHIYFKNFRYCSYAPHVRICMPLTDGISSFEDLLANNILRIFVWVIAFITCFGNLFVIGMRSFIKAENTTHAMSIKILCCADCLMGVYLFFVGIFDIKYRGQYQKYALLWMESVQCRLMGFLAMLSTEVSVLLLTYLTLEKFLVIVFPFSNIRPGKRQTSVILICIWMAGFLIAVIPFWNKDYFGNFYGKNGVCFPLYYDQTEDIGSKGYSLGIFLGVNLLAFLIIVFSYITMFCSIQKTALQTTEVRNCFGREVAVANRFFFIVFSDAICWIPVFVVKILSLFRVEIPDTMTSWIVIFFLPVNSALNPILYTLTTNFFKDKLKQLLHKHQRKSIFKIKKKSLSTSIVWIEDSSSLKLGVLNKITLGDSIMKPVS
NCGC Assay Protocol Summary: This is a cell-based assay for cAMP second messenger response to screen for agonists of the RXFP2 receptor. The assay was conducted in the presence of a PDE4 inhibitor (Ro 20174). The cells were lysed and the cAMP levels were measured with a TR-FRET cAMP kit. Presence of cAMP in the cell lysate disrupts binding between the cryptate-labeled anti-cAMP and d2-labeled cAMP pair, leading to a decrease in the TR-FRET signal. Data were normalized to the controls for basal activity (buffer only) and 100% activity (29 nM porcine relaxin). The EC50 values were determined from concentration-response data modeled with the standard Hill equation 1536-well assay protocol for the HEK293 RXFP2 cAMP assay: (1) Add 3 ul HEK293 RXFP2 cell culture. 2000 cells/well in DMEM/F12, 10% FBS, 1x Pen/Strep (dispensed offline with MultiDrop Combi). (2) Incubate 16-24 hr at 37C, 5% CO2. (3) Add 1 ul 400uM Ro20174 in DPBS, 0.05% BSA, 0.005% Tween 20. (3) Add 23 nl compounds in DMSO solution. Final concentration was 0.5 - 58 uM. (4) Incubate 30 min at 37C, 5% CO2. (5) Add 1 ul cAMP-d2 in lysis buffer (HTRF cAMP HiRange kit, CisBio). (6) Add 1 ul anti-cAMP antibody-cryptate in lysis buffer (HTRF cAMP HiRange kit, CisBio). (7) Incubate 30 min at room temperature. […] Keywords: relaxin, RXFP1, RXFP2, G-protein coupled receptor, cAMP, agonist, high throughput screening, MLSMR, MLSCN, NIH Roadmap, qHTS and NCGC
As for `O=[N+]([O-])c1cc2c(c(CSc3nnc4ccccn34)c1)OCOC2`, the Potency was 11 µM (active).

In the case of `CCCCn1c(SCC(=O)N2CCOCC2)nc2c1c(=O)n(C)c(=O)n2C`, the Potency was 38.9 µM (active).

Take `Cc1ccc(-n2nnc3c(=O)n(CC(=O)NCC4CCCO4)cnc32)cc1` (stereo not given): the Potency is 30.9 µM (active).

On to `CCN(CC)S(=O)(=O)c1ccc(N2CCOCC2)c(NC(=O)c2cc([N+](=O)[O-])ccc2Cl)c1`, for which the “activation” value is 14%.

With `Cn1c(=O)c2sccc2n2c(CCCC(=O)NCCc3ccc(S(N)(=O)=O)cc3)nnc12`, the Potency was 43.6 µM (active).

For `N#CCCSc1ncnc2c1oc1ccccc12`, the Potency is 19.4 µM (active).

On to `COc1ccc(C(=O)Nc2ccc(S(=O)(=O)Nc3onc(C)c3C)cc2)c(OC)c1`, for which the Potency is 9.43 µM (active).

On to `Cc1c(CCOC(=O)c2cc([N+](=O)[O-])ccc2Cl)sc[n+]1CCCCS(=O)(=O)[O-]`, for which the “activation” value is 8.95%.

Consider `O=C(O)c1cccc(CSc2nnc(Cc3ccccc3)o2)c1`, for which the “activation” value was 3.94% [at 44.7 µM].

For `CC1(C)Cc2c(sc3c2c2ncnn2c2nnc(SCC(=O)NCc4ccco4)n32)CO1`, the Potency is 7.76 µM (active).

Consider `COc1ccc(S(=O)(=O)Nc2ccccn2)c(C)c1C`, for which the “activation” value was 1.66% [at 44.7 µM].

For `O=c1c2ccccc2cnn1Cc1n[nH]c(=S)n1-c1ccc(F)c(Cl)c1`, the Potency was 15.5 µM (active).

Regarding `c1ccc(COn2nnc3ccccc32)c(COn2nnc3ccccc32)c1`, the “activation” value is 1.12% [at 44.7 µM].

For `CCN(CC)C(=O)c1cc(Cl)ccc1NC(=O)c1ccco1`, the “activation” value is -3.03% [at 125 µM].

On to `Cc1cccc(-c2nnc(SCC(=O)NC3CC3)n2C)c1`, for which the “activation” value is -25.5%.

As for `COc1ccc(/C=C2/SC(=O)N(CC(=O)Nc3cc(C)on3)C2=O)cc1OC`, the “activation” value was -62%.

In the case of `COc1ccc(Cl)cc1-c1n[nH]c(=S)o1`, the Potency is 4.88 µM (active).

Turning to `Nc1c(Cl)cc(-c2[nH]c3cc(C(=O)NCCO)ccc3c(=O)c2O)cc1Cl`, the Potency is 34.6 µM (active).

As to `COc1ccc(S(=O)(=O)N2CCOCC2)cc1NC(=O)CSc1ncnc2ccccc12`, the Potency is 24.5 µM (active).

Regarding `COc1cccc(C(=O)CSc2nnc(-c3cc(OC)cc(OC)c3)o2)c1`, the Potency was 10.9 µM (active).

`CCN(CC)S(=O)(=O)c1ccc2c(c1)N(CC(=O)NCc1ccccn1)C(=O)CO2`: the Potency is 34.6 µM (active).

Regarding `CCN(CC)CCCN1C=C2C(=O)C(C)(OC(=O)C3CCCC3)C(=O)C=C2C=C1c1ccsc1` (stereo not given), the “activation” value is -3.37%.

On to `CC1(C)O[C@@H]2[C@H](O1)[C@@H](COS(=O)(=O)O)O[C@H]2n1cnc2c(N)ncnc21`, for which the Potency is 6.15 µM (active).

For the compound `COc1ccc(OC)c(CNC(=O)C2CCN(C(=O)N(C)C)CC2)c1`, the “activation” value is -3.03%.

Turning to `COC(=O)[C@@H]1C[C@@]2(O)[C@H](O)[C@H](O)[C@H](O)C[C@H]2N1Cc1cc(F)ccc1F`, the “activation” value is 4.14%.

For `CCOc1ccc2cc(C#N)c(SCC(=O)NC(C)CC)nc2c1` (stereo not given), the Potency was 6.15 µM (active).

Turning to `CC1(C)Cc2nc3sc4c(SCC(=O)NC(c5ccccc5)c5ccccc5)ncnc4c3cc2CO1`, the Potency is 6.15 µM (active).

As for `O=C(NC1CCCCCC1)c1cc2c(=O)n3ccccc3nc2s1`, the Potency is 38.9 µM (active).

On to `CCN(CC)CCCCCC(=O)Nc1ccccc1C(=O)Nc1ccccc1`, for which the “activation” value was -1.53% [at 125 µM].

In the case of `Cc1ccc(CN(C)C(=O)c2ccccc2NC(=O)c2ccccc2)o1`, the “activation” value was -1.29% [at 125 µM].

For `Cc1nc2scc(C)n2c(=O)c1S(=O)(=O)N1CCN(c2ccccn2)CC1`, the Potency is 30.9 µM (active).

On to `O=S(=O)(c1cccc(-c2cn3cccnc3n2)c1)N1CCOCC1`, for which the Potency is 34.6 µM (active).

As for `CC(C)n1cnc2c(N(C)c3cccc(Cl)c3)nc(N(CCO)CCO)nc21`, the “activation” value was -4.45%.

Regarding `CCN(CC)S(=O)(=O)c1ccc(C(=O)NCCN2C(=O)S/C(=C\c3cccnc3)C2=O)cc1`, the Potency is 13.8 µM (active).

On to `CN(CC(=O)Nc1ccccc1Cl)C(=O)COC(=O)Cc1c(F)cccc1Cl`, for which the “activation” value was 0.312% [at 44.7 µM].

Turning to `O=C(Nc1cccc(C(F)(F)F)c1)c1ccccc1NC(=O)C1CCCCC1`, the Potency entry is “inactive”.

`CCOC(=O)CNC(=O)CSc1ccc2nnc(-c3cccnc3)n2n1`: the “activation” value is -13.2%.

Take `COC(=O)c1nc2ccc(N3CCOCC3)cc2c(C)c1C(=O)OC`: the Potency was 38.9 µM (active).

For the compound `COc1ccc(/C=C2/SC(=O)N(CCC(=O)Nc3ccc(C)cc3)C2=O)cc1OC`, the “activation” value was -63.1%.

`COC(=O)c1c(N2C(=O)CC(Sc3ncccc3C(=O)O)C2=O)sc(C)c1C` (stereo not given): the “activation” value is -7.17%.
